Key:
Test in all cases: log2 ratio of Biotin-Ahx-Ub-VS probe labelling (compound/DMSO); higher = less target engagement, active = hit call of the paper (q ≤ 0.05, log2 ratio ≤ -1)
Conditions in all cases: treatment time: 3 h
[1] = compound: CCC1N(CCc2sccc12)C(=O)CCl
Procedure, shortened: (§1)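 Compound at 50 or 200 µM, or DMSO, was applied for 3 h in triplicate to HEK293T lysate (495 µg per sample, Tris/CHAPS/IGEPAL buffer with protease inhibitors), after which Biotin-Ahx-Ub-VS was added at 0.5 µM final for 1 h. The labelled DUBs were pulled down with NeutrAvidin, digested with LysC and trypsin, and run by diaPASEF LC-MS/MS. Ratios are averaged base-two logs of compound over DMSO from median-normalised label-free quantities by unpaired t-test, counting only proteins with at least 2 unique peptides.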

[2] = compound: CN1c2ccccc2C(CS1(=O)=O)NC(=O)CCl
Procedure, shortened: as §1

[3] = compound: Cl.ClCC(=O)N1CCc2ncncc2C1
Procedure, shortened: as §1

[4] = compound: Cl.Cn1ncc2C(CCCc12)NC(=O)CCl
Procedure, shortened: as §1

[5] = compound: ClCC(=O)NC1CCOc2ccccc12
Procedure, shortened: as §1

[6] = compound: ClCC(=O)NC1CCCc2ccccc12
Procedure, shortened: (§2)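 Average ratios of compound to vehicle were obtained by unpaired t-test. Beforehand, 495 µg samples of HEK293T lysate in buffer with protease inhibitors were treated in triplicate with compound over a concentration series or vehicle for 3 h, then with 0.5 µM final Biotin-Ahx-Ub-VS for 1 h. Labelled deubiquitinases were NeutrAvidin-enriched, digested and quantified label-free by diaPASEF LC-MS/MS in Spectronaut, normalised to the global median. Values are log2 and cover proteins with at least two unique peptides.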

[7] = compound: ClCC(=O)N[C@@H]1CCCc2ccccc12
Procedure, shortened: as §2

[8] = compound: ClCC(=O)N[C@H]1CCCc2ccccc12
Procedure, shortened: as §2

[9] = compound: CCC1N(CCc2cc(OC)c(Cl)cc12)C(=O)CCl
Procedure, shortened: as §1

[10] = compound: CCCC1N(CCc2cc(OC)c(OC)cc12)C(=O)CCl
Procedure, shortened: as §1

Measured: log2 ratio of Biotin-Ahx-Ub-VS probe labelling

OTUB1 (UniProt Q96FW1)
Sequence of UniProt Q96FW1 (Q96FW1 whole entry): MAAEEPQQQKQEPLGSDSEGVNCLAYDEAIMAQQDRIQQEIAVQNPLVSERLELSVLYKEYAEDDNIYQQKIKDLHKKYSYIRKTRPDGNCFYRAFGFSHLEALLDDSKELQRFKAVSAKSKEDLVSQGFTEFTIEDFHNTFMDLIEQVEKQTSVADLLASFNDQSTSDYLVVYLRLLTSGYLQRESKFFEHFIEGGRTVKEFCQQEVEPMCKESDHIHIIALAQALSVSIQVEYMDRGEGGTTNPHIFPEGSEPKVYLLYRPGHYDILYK
inactive: [1]; compound concentration: 50uM -0.117 | [1]; compound concentration: 200uM -0.154 | [2]; compound concentration: 50uM -0.275 | [2]; compound concentration: 200uM -0.196 | [3]; compound concentration: 50uM -0.211 | [3]; compound concentration: 200uM -0.426 | [4]; compound concentration: 50uM 0.106 | [4]; compound concentration: 200uM -0.247 | [5]; compound concentration: 50uM -0.281 | [5]; compound concentration: 200uM -0.037 | [6]; compound concentration: 0.78uM -0.196 | [6]; compound concentration: 1.56uM -0.0742 | [6]; compound concentration: 3.13uM -0.226 | [6]; compound concentration: 6.25uM -0.309 | [6]; compound concentration: 12.5uM -0.314 | [6]; compound concentration: 25uM -0.147 | [6]; compound concentration: 50uM -0.404 | [6]; compound concentration: 100uM -0.172 | [6]; compound concentration: 200uM -0.492 | [7]; compound concentration: 0.78uM 0.0648 | [7]; compound concentration: 1.56uM -0.00906 | [7]; compound concentration: 3.13uM -0.216 | [7]; compound concentration: 6.25uM -0.197 | [7]; compound concentration: 12.5uM -0.122 | [7]; compound concentration: 25uM -0.199 | [7]; compound concentration: 50uM -0.236 | [7]; compound concentration: 100uM -0.0374 | [7]; compound concentration: 200uM -0.142 | [8]; compound concentration: 0.78uM -0.244 | [8]; compound concentration: 1.56uM -0.103 | [8]; compound concentration: 3.13uM -0.28 | [8]; compound concentration: 6.25uM -0.301 | [8]; compound concentration: 12.5uM -0.188 | [8]; compound concentration: 25uM -0.119 | [8]; compound concentration: 50uM -0.16 | [8]; compound concentration: 100uM -0.00187 | [8]; compound concentration: 200uM -0.123 | [9]; compound concentration: 50uM 0.198 | [9]; compound concentration: 200uM -0.422 | [10]; compound concentration: 50uM -0.107 | [10]; compound concentration: 200uM -0.0707

MINDY4 (UniProt Q4G0A6)
Sequence of UniProt Q4G0A6 (Q4G0A6 whole entry): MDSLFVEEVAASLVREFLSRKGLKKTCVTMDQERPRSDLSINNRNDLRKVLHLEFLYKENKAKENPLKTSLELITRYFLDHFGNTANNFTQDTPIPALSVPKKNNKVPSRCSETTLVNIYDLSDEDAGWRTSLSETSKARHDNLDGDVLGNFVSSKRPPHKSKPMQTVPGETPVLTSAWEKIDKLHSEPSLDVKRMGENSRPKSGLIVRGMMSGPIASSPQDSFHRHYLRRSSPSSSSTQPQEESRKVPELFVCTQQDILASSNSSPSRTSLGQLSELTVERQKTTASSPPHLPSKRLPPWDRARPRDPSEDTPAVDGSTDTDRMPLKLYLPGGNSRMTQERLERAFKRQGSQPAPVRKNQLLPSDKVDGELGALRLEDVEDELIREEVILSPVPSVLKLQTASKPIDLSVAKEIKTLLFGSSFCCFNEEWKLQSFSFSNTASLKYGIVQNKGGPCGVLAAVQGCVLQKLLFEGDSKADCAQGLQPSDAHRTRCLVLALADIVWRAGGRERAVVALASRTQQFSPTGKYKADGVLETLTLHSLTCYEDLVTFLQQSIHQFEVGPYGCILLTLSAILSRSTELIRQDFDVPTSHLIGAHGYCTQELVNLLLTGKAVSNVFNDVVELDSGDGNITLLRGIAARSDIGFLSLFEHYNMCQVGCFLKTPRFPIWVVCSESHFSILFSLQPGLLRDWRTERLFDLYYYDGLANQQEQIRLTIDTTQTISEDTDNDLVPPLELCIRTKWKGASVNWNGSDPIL
inactive: [1]; compound concentration: 50uM -0.62 | [1]; compound concentration: 200uM 0.797 | [2]; compound concentration: 200uM 0.688 | [3]; compound concentration: 50uM 0.73 | [3]; compound concentration: 200uM -0.108 | [4]; compound concentration: 50uM 0.308 | [4]; compound concentration: 200uM 0.136 | [5]; compound concentration: 50uM 0.825 | [5]; compound concentration: 200uM 0.522 | [7]; compound concentration: 0.78uM -0.837 | [7]; compound concentration: 12.5uM -0.893 | [9]; compound concentration: 50uM 0.0614 | [9]; compound concentration: 200uM -0.042 | [10]; compound concentration: 50uM 0.725 | [10]; compound concentration: 200uM -0.113
active: [2]; compound concentration: 50uM -4.18 | [6]; compound concentration: 0.78uM -2.83 | [6]; compound concentration: 1.56uM -3.43 | [6]; compound concentration: 3.13uM -2.24 | [6]; compound concentration: 6.25uM -2.62 | [6]; compound concentration: 12.5uM -1.89 | [6]; compound concentration: 25uM -2.3 | [6]; compound concentration: 50uM -2.78 | [6]; compound concentration: 100uM -2.85 | [6]; compound concentration: 200uM -2.45 | [7]; compound concentration: 1.56uM -1.89 | [7]; compound concentration: 3.13uM -2.16 | [7]; compound concentration: 6.25uM -1.61 | [7]; compound concentration: 25uM -2.02 | [7]; compound concentration: 50uM -1.96 | [7]; compound concentration: 100uM -1.48 | [7]; compound concentration: 200uM -1.33 | [8]; compound concentration: 0.78uM -2.37 | [8]; compound concentration: 1.56uM -1.3 | [8]; compound concentration: 3.13uM -1.21 | [8]; compound concentration: 6.25uM -3.95 | [8]; compound concentration: 12.5uM -1.25 | [8]; compound concentration: 25uM -1.1 | [8]; compound concentration: 50uM -1.99 | [8]; compound concentration: 100uM -1.91 | [8]; compound concentration: 200uM -2.54

UniProt P51784
Sequence of UniProt P51784 (P51784 whole entry): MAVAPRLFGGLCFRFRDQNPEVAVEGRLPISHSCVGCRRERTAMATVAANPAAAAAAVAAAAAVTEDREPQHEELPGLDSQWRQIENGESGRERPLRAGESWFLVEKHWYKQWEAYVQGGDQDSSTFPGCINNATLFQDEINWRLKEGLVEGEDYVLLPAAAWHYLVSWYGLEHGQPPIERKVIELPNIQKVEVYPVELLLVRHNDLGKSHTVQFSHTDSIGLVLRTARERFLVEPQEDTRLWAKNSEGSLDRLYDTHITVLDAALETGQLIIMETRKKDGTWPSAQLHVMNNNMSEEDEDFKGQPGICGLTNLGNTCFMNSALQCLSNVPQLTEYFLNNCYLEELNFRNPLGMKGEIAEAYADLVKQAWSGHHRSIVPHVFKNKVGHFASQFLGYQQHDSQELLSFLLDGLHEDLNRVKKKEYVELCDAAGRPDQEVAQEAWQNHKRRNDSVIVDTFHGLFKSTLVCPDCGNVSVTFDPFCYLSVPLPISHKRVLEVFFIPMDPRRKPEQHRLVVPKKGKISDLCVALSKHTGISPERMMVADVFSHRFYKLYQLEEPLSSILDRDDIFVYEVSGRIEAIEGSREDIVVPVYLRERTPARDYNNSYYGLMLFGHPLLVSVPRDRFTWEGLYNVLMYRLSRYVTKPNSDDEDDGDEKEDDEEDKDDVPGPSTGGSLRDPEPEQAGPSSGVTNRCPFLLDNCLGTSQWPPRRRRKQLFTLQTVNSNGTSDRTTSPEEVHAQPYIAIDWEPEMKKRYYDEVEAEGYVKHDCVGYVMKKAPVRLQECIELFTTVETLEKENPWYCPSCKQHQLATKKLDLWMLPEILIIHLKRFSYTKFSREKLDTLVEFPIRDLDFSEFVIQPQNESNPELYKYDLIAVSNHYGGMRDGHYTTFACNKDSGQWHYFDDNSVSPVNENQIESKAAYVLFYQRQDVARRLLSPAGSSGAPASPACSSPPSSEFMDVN
active: [10]; compound concentration: 200uM -1.44
inactive: [1]; compound concentration: 50uM 0.031 | [1]; compound concentration: 200uM -0.194 | [2]; compound concentration: 50uM -0.0381 | [2]; compound concentration: 200uM -0.118 | [3]; compound concentration: 50uM 0.0396 | [3]; compound concentration: 200uM -0.389 | [4]; compound concentration: 50uM 0.218 | [4]; compound concentration: 200uM 0.132 | [5]; compound concentration: 50uM 0.157 | [5]; compound concentration: 200uM -0.115 | [6]; compound concentration: 0.78uM -0.0264 | [6]; compound concentration: 1.56uM -0.0198 | [6]; compound concentration: 3.13uM -0.0986 | [6]; compound concentration: 6.25uM 0.0318 | [6]; compound concentration: 12.5uM -0.0982 | [6]; compound concentration: 25uM -0.201 | [6]; compound concentration: 50uM 0.0391 | [6]; compound concentration: 100uM -0.0818 | [6]; compound concentration: 200uM -0.0885 | [7]; compound concentration: 0.78uM -0.219 | [7]; compound concentration: 1.56uM -0.052 | [7]; compound concentration: 3.13uM -0.00301 | [7]; compound concentration: 6.25uM -0.0872 | [7]; compound concentration: 12.5uM -0.0816 | [7]; compound concentration: 25uM 0.00546 | [7]; compound concentration: 50uM -0.0574 | [7]; compound concentration: 100uM -0.00104 | [7]; compound concentration: 200uM -0.228 | [8]; compound concentration: 0.78uM -0.0931 | [8]; compound concentration: 1.56uM -0.0394 | [8]; compound concentration: 3.13uM -0.0291 | [8]; compound concentration: 6.25uM 0.0533 | [8]; compound concentration: 12.5uM -0.077 | [8]; compound concentration: 25uM -0.127 | [8]; compound concentration: 50uM -0.0252 | [8]; compound concentration: 100uM -0.0157 | [8]; compound concentration: 200uM -0.158 | [9]; compound concentration: 50uM -0.0453 | [9]; compound concentration: 200uM -0.739 | [10]; compound concentration: 50uM -0.482

YOD1 (UniProt Q5VVQ6)
Sequence of UniProt Q5VVQ6 (Q5VVQ6 whole entry): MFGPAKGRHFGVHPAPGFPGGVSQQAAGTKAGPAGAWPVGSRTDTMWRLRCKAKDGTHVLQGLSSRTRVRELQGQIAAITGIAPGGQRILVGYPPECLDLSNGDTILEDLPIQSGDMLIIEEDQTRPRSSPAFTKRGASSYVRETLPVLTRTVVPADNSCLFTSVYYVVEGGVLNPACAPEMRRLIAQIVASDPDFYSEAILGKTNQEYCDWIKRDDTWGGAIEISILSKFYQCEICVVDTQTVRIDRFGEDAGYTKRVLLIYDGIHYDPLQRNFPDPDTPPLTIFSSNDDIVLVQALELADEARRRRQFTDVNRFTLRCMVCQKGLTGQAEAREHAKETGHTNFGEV
inactive: [1]; compound concentration: 50uM -0.141 | [1]; compound concentration: 200uM -0.171 | [2]; compound concentration: 50uM -0.237 | [2]; compound concentration: 200uM -0.218 | [3]; compound concentration: 50uM -0.0162 | [3]; compound concentration: 200uM -0.45 | [4]; compound concentration: 50uM 0.0347 | [4]; compound concentration: 200uM -0.0749 | [5]; compound concentration: 50uM -0.0482 | [5]; compound concentration: 200uM 0.0949 | [6]; compound concentration: 0.78uM -0.286 | [6]; compound concentration: 1.56uM -0.115 | [6]; compound concentration: 3.13uM -0.302 | [6]; compound concentration: 6.25uM -0.266 | [6]; compound concentration: 12.5uM -0.478 | [6]; compound concentration: 25uM -0.333 | [6]; compound concentration: 50uM -0.142 | [6]; compound concentration: 100uM -0.14 | [6]; compound concentration: 200uM -0.258 | [7]; compound concentration: 0.78uM -0.469 | [7]; compound concentration: 1.56uM -0.274 | [7]; compound concentration: 3.13uM -0.434 | [7]; compound concentration: 6.25uM -0.346 | [7]; compound concentration: 12.5uM -0.221 | [7]; compound concentration: 25uM -0.268 | [7]; compound concentration: 50uM -0.264 | [7]; compound concentration: 100uM -0.248 | [7]; compound concentration: 200uM -0.262 | [8]; compound concentration: 0.78uM -0.197 | [8]; compound concentration: 1.56uM -0.309 | [8]; compound concentration: 3.13uM -0.298 | [8]; compound concentration: 6.25uM -0.173 | [8]; compound concentration: 12.5uM -0.186 | [8]; compound concentration: 25uM -0.167 | [8]; compound concentration: 50uM -0.0663 | [8]; compound concentration: 100uM -0.169 | [8]; compound concentration: 200uM -0.282 | [9]; compound concentration: 50uM 0.213 | [9]; compound concentration: 200uM -0.308 | [10]; compound concentration: 50uM -0.12 | [10]; compound concentration: 200uM -0.312

Source: the supplement of paper PMC11732987, “Enantioselective OTUD7B fragment discovery through chemoproteomics screening and high-throughput optimisation” (Communications Chemistry, 2025)
